aSyn 5UTR act: Activators working through SNCA 5'UTR binding (MLPCN) | alpha-synuclein 5'UTR reporter, activators screen | 7.1% of 300,000 active | activity score, % (tested at 7.5 µM), hits read low | AID 1814; in the data active = activity score below about -60%
* hit, by the source's call. Not all results are given here.

Screening Cc1ccc2nc(NC(=O)C3CCN(S(=O)(=O)c4cnc[nH]4)CC3)sc2c1 returned aSyn 5UTR act -78*.
`CC(=O)NC(=C(Cl)Cl)S(=O)(=O)c1ccccc1` gave aSyn 5UTR act -137*.
Screening COc1ccc2nc(SCC(=O)Nc3ccc4c(c3)OCCO4)[nH]c2c1 returned aSyn 5UTR act -63*.
`Cc1ccc(-c2n[nH]c(Cc3ccccc3)n2)cc1` gave aSyn 5UTR act -126*.
O=C(Nc1ccc([N+](=O)[O-])cc1)Nc1ccon1 was read as aSyn 5UTR act 74.
For COc1cc2ccccc2cc1C(=O)Nc1sc2c(c1C(N)=O)CCN(C(C)C)C2 the results were aSyn 5UTR act 102.
`Cc1ccsc1C(=O)NN=C1CCCCCC1` gave aSyn 5UTR act -127*.
`CC(/C=N/NC(=O)c1cnccn1)=C\c1ccco1` gave aSyn 5UTR act -117*.
For COc1ccc(NS(=O)(=O)c2cc(NC(=O)c3ccc(C)o3)ccc2N2CCCCC2)cc1 the results were aSyn 5UTR act -62*.
Cc1csc(NC(=O)Cc2ccc(Cl)cc2)n1 was read as aSyn 5UTR act -81*.
`O=C(NN(c1ccccc1)c1ccccc1)c1ccc([N+](=O)[O-])o1` gave aSyn 5UTR act -83*.
`Cc1ccc(/C=C2\OC(=O)c3ccccc32)cc1` gave aSyn 5UTR act -83*.
For CCOC(=O)Cc1csc(N/N=C\c2cccc(Br)c2)n1 the results were aSyn 5UTR act -66*.
`CC(C)OCCOc1ccc2oc(-c3ccco3)cc(=O)c2c1` gave aSyn 5UTR act -115*.
Screening Cn1c(O)c(N=Nc2nc(-c3ccccc3)cs2)c2ccccc21 returned aSyn 5UTR act -126*.
For C/C(=N\NC(=O)c1c(C)nc2ccccn12)c1ccc(O)cc1O the results were aSyn 5UTR act 84.
For CC(C)C(=O)Nc1ccc2nn(-c3ccc(F)cc3)nc2c1 the results were aSyn 5UTR act -71*.
`O=C(/C=C/c1ccccc1)NC(=S)Nc1ccccc1O` gave aSyn 5UTR act -242*.
For N/C(Cc1ccc(Cl)cc1Cl)=N\OC(=O)c1ccccc1F the results were aSyn 5UTR act -72*.
For Cc1ccc(C(=O)Nc2ccc(N3CCOCC3)cc2)cc1 the results were aSyn 5UTR act -95*.
CCCOC(=O)c1sc2nc3c(cc2c1N)C(=O)CCC3 was read as aSyn 5UTR act -152*.
Screening COc1ccc(NC(=O)Nc2cc3oc4ccccc4c3cc2OC)cc1 returned aSyn 5UTR act -152*.
For O=C(CSc1nc2ccccc2[nH]1)Nc1nc(-c2cccc(Br)c2)cs1 the results were aSyn 5UTR act -85*.
Screening Cc1ccc(/C=N\Nc2nc3ccc(Cl)cc3[nH]2)o1 returned aSyn 5UTR act -192*.
Screening O=C(Nc1ccccc1)Nc1ccc2ccccc2n1 returned aSyn 5UTR act -89*.
For O=C(NNc1nc2ccccc2s1)Nc1ccc(F)cc1 the results were aSyn 5UTR act -157*.
Screening CC(C)(C)c1ccc(SCCc2cccnc2)cc1 returned aSyn 5UTR act -123*.
Screening COc1ccc(/C=C2\SC(=O)N(CCNC(=O)C3=COCCO3)C2=O)cc1 returned aSyn 5UTR act -129*.
For CCCOc1ccc(C(=O)Nc2ccccc2[N+](=O)[O-])cc1 the results were aSyn 5UTR act -401*.
Screening Cc1ccccc1/C=N\NC(=O)c1ccccc1-n1cccc1 returned aSyn 5UTR act -65*.
CCN(CC)CCCNC(=O)CCC(=O)Nc1ccc2nc(N3CCC(C)CC3)cc(C)c2c1 was read as aSyn 5UTR act -62*.
Screening COc1ccccc1CCC(=O)Nc1nc2ccccc2[nH]1 returned aSyn 5UTR act -223*.
CCOc1ccc(CNc2nc3ccccc3n2C)cc1 was read as aSyn 5UTR act -125*.
Screening O=C(/C=C/c1ccccc1)c1ccc2c(c1)OCO2 returned aSyn 5UTR act -206*.
Screening COc1ccc(C(=O)O/N=C(\N)c2ccc(OC)c(OC)c2)c(OC)c1 returned aSyn 5UTR act -96*.
O=c1[nH]c2cc3c(cc2cc1CN(Cc1nnnn1C1CCCC1)C1CCCC1)OCCO3 was read as aSyn 5UTR act -79*.
`COc1ccccc1C(=O)C1CCCN(C(=O)Nc2ccccc2F)C1` (configuration not stated) gave aSyn 5UTR act -64*.
Cc1ccc(C2Nc3ccc4ccccc4c3C3=C2C(=O)CC(C)(C)C3)o1 (configuration not stated) was read as aSyn 5UTR act -73*.
`Cc1[nH]c2ccccc2c1C(=O)C(=O)Nc1ccc2c(c1)OCO2` gave aSyn 5UTR act -91*.
For O=C(N/N=C/c1ccc(Br)s1)c1ccccn1 the results were aSyn 5UTR act -96*.
Screening CN1C(=O)C(O)(c2nnc(-c3ccccc3)o2)c2ccccc21 (configuration not stated) returned aSyn 5UTR act -96*.
Screening Fc1cc(F)cc(NC(=S)N2CCC(c3ccccc3)C2)c1 (configuration not stated) returned aSyn 5UTR act -99*.
Screening Cc1cc(/C=N/Nc2ccc([N+](=O)[O-])cn2)c(C)n1-c1ccccc1 returned aSyn 5UTR act -137*.
Screening O=C(CNC(=O)c1ccccc1Br)N/N=C/c1cc(Br)ccc1O returned aSyn 5UTR act 70.
For Cc1ccc(Cl)cc1Nc1nc(-c2sc(NC(=O)c3cccc(Cl)c3)nc2C)cs1 the results were aSyn 5UTR act -201*.
For C(=N\Nc1nc2ccccc2s1)/c1ccccn1 the results were aSyn 5UTR act 101.
Cc1ccnc(NC(=O)CCc2c[nH]c3ccccc23)c1 was read as aSyn 5UTR act -71*.
Cc1cccnc1NC(=S)Nc1ccc(Br)cc1Cl was read as aSyn 5UTR act -174*.
`CCOC(=O)c1sc2nccc(N(C)C)c2c1N=CNOCc1ccccc1` gave aSyn 5UTR act -92*.
`Cc1ccc2nc(SCC(=O)N3CCOCC3)[nH]c2c1` gave aSyn 5UTR act -89*.
Cn1cccc1C(=O)N/N=C/c1c(Cl)cccc1Cl was read as aSyn 5UTR act -100*.
NC(=O)c1c(NC(=O)c2ccc([N+](=O)[O-])o2)sc2c1CCCC2 was read as aSyn 5UTR act 95.
For CCOc1ccccc1NC(=O)Cn1nnc(C(=O)NCc2ccco2)c1N the results were aSyn 5UTR act 85.
Screening CC(C)(C)n1cnc2cc(NC(=O)c3ccccc3)ccc21 returned aSyn 5UTR act -137*.
Screening Cc1ccc2c(c1)N=C(c1ccccc1)CC(C(Cl)Cl)=N2 returned aSyn 5UTR act -74*.
`NS(=O)(=O)c1ccc(N/N=C/c2cn(-c3ccccc3)nc2-c2cccs2)cc1` gave aSyn 5UTR act -92*.
Screening COc1cc(-c2nnc3n2N=C(c2ccccc2)CS3)cc(OC)c1OC returned aSyn 5UTR act 63.
`CCCSc1nnc(NC(=O)c2ccco2)s1` gave aSyn 5UTR act -81*.
Screening Cc1cccc(-n2cnc3cc(C(=O)N4CCCCC4)ccc32)c1 returned aSyn 5UTR act -74*.
Screening O=C(NCC1CCCO1)c1cc(-c2ccc(Cl)cc2Cl)on1 (configuration not stated) returned aSyn 5UTR act -164*.
O=C(c1ccco1)N1CCN(C(=O)N2c3ccccc3Sc3ccccc32)CC1 was read as aSyn 5UTR act 81.
Screening O=C(OCc1ccccc1)N1CCc2ccccc21 returned aSyn 5UTR act -119*.
Screening CCOC(=O)c1sc(N)c(C(=O)OCC)c1C returned aSyn 5UTR act -65*.
Screening Cc1ccc2nc(-c3cc(N)cc(N)c3)oc2c1 returned aSyn 5UTR act 62.
For O=C(Nc1nc(-c2cc(Cl)sc2Cl)cs1)c1cccs1 the results were aSyn 5UTR act -158*.
Screening c1ccc(CSc2ccc(-c3cccnc3)nn2)cc1 returned aSyn 5UTR act -117*.
Screening COc1cc(SC)ccc1C(=O)Nc1ccon1 returned aSyn 5UTR act -109*.
